# Results: ChEMBL document CHEMBL1961873, “Compounds: GSK PKIS; Assays: Nanosyn kinase panel” (2012)
# Experiments:
# [1] = molecular target: Tyrosine-protein kinase receptor UFO (Homo sapiens) (UniProt P30530); settings: at 1 µM
# [2] = molecular target: Tyrosine-protein kinase Blk (Homo sapiens) (UniProt P51451); settings: at 0.1 µM
# [3] = molecular target: Tyrosine-protein kinase Blk (Homo sapiens) (UniProt P51451); settings: at 1 µM
# [4] = molecular target: T1, Cytoplasmic tyrosine-protein kinase BMX (Homo sapiens) (UniProt P51813); settings: at 0.1 µM
# T1 sequence (whole entry): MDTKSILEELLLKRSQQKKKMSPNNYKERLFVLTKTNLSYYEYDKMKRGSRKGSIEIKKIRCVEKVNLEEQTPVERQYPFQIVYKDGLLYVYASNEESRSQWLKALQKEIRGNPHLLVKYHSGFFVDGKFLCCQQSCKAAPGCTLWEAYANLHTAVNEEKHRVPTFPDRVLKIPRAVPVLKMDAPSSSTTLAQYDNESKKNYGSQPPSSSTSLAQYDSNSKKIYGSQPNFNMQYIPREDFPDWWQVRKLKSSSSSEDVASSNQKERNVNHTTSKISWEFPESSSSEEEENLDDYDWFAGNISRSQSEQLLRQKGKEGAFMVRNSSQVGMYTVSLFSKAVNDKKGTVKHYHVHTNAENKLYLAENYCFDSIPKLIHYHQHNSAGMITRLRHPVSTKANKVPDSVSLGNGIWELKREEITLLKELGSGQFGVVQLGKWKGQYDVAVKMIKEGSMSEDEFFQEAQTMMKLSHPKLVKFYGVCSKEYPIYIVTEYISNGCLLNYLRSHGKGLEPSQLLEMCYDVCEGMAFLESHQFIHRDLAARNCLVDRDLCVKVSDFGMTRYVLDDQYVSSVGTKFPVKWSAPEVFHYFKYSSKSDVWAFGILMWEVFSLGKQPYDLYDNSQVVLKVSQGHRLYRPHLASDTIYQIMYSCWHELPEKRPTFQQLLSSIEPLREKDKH
# [5] = molecular target: T1, Cytoplasmic tyrosine-protein kinase BMX (Homo sapiens); settings: at 1 µM
# [6] = molecular target: Protein-tyrosine kinase 6 (Homo sapiens) (UniProt Q13882); settings: at 0.1 µM
# [7] = molecular target: Protein-tyrosine kinase 6 (Homo sapiens) (UniProt Q13882); settings: at 1 µM
# [8] = molecular target: Tyrosine-protein kinase BTK (Homo sapiens) (UniProt Q06187); settings: at 0.1 µM
# [9] = molecular target: Tyrosine-protein kinase BTK (Homo sapiens) (UniProt Q06187); settings: at 1 µM
# [10] = molecular target: Tyrosine-protein kinase CSK (Homo sapiens) (UniProt P41240); settings: at 0.1 µM
# [11] = molecular target: Tyrosine-protein kinase CSK (Homo sapiens) (UniProt P41240); settings: at 1 µM
# [12] = molecular target: T2, Discoidin domain-containing receptor 2 (Homo sapiens) (UniProt Q16832); settings: at 0.1 µM
# T2 sequence (whole entry): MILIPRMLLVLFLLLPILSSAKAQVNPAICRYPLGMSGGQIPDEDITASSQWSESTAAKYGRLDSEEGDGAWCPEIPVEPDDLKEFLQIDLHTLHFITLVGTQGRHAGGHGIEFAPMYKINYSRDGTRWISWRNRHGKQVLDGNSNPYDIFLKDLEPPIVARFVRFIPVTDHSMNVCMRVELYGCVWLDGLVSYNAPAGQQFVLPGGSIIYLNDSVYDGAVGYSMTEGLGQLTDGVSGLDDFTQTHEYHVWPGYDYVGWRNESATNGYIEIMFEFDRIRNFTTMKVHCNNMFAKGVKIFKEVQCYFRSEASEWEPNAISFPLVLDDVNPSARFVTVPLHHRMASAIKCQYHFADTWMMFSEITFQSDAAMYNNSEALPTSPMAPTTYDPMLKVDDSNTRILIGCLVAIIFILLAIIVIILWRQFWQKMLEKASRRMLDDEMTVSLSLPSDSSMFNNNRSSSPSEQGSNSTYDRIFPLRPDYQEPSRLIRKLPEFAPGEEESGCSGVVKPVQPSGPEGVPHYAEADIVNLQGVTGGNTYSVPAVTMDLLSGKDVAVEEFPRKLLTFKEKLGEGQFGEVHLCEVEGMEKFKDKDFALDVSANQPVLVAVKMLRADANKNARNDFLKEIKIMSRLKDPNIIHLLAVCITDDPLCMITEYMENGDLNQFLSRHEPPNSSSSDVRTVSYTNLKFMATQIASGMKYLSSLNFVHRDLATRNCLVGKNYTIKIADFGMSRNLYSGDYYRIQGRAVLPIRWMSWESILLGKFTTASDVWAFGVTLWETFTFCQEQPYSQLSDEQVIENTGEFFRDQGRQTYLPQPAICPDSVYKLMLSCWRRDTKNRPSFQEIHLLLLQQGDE
# [13] = molecular target: T2, Discoidin domain-containing receptor 2 (Homo sapiens); settings: at 1 µM
# [14] = molecular target: Epidermal growth factor receptor (Homo sapiens) (UniProt P00533); settings: at 0.1 µM
# [15] = molecular target: Epidermal growth factor receptor (Homo sapiens) (UniProt P00533); settings: at 1 µM
# [16] = test system: Epidermal growth factor receptor (Homo sapiens), P00533 [L858R]; settings: at 0.1 µM
# [17] = test system: Epidermal growth factor receptor (Homo sapiens), P00533 [L858R]; settings: at 1 µM
# [18] = test system: Epidermal growth factor receptor (Homo sapiens), P00533 [L861Q]; settings: at 0.1 µM
# [19] = test system: Epidermal growth factor receptor (Homo sapiens), P00533 [L861Q]; settings: at 1 µM
# [20] = test system: Epidermal growth factor receptor (Homo sapiens), P00533 [T790M]; settings: at 0.1 µM
# Chain of Epidermal growth factor receptor (Homo sapiens), P00533 [L861Q] (P00533 whole entry L861Q): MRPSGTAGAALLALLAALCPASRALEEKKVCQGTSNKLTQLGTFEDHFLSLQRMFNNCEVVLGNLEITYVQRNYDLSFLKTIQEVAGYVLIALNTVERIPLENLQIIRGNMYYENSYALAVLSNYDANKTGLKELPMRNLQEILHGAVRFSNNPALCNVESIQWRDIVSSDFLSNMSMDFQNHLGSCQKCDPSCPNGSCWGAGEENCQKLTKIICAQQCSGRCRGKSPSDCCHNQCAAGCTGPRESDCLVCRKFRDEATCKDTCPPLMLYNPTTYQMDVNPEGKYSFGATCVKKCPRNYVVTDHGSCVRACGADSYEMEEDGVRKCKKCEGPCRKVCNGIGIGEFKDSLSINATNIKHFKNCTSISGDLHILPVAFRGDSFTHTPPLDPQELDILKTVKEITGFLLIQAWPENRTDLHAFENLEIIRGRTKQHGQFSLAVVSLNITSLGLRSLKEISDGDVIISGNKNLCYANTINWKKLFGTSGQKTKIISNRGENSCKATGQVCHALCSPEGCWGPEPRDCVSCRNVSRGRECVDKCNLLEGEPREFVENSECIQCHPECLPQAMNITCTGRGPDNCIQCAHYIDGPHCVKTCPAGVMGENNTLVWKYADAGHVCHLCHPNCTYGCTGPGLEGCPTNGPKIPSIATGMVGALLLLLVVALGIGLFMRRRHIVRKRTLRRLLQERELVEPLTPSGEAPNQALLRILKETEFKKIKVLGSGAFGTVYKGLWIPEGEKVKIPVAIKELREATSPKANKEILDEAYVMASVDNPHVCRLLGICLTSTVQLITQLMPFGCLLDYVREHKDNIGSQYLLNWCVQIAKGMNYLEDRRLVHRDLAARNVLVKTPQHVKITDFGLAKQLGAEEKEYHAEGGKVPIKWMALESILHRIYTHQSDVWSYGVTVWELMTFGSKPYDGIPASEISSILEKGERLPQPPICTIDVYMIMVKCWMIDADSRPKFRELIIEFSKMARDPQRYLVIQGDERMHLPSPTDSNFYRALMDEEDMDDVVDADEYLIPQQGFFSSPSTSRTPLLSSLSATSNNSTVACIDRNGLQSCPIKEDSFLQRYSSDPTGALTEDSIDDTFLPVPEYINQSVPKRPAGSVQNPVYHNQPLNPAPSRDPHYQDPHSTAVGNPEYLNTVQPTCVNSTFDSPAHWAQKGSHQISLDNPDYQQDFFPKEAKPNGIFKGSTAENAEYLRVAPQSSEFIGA
# Chain of Tyrosine-protein kinase Blk (Homo sapiens) (P51451 2-505 limits assumed): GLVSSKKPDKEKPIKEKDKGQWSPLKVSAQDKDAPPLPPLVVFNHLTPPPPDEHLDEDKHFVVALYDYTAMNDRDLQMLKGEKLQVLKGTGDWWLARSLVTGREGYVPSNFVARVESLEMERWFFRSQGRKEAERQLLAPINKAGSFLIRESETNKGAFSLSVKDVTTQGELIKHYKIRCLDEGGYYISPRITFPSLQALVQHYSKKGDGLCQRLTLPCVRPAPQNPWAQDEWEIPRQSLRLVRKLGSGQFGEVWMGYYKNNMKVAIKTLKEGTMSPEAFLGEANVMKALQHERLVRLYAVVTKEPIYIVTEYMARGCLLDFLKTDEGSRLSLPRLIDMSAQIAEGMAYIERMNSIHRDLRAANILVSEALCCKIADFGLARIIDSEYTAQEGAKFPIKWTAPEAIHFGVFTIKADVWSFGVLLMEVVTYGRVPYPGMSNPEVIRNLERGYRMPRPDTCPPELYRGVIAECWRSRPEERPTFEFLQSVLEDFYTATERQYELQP
# Chain of Tyrosine-protein kinase CSK (Homo sapiens) (P41240 2-450 limits assumed): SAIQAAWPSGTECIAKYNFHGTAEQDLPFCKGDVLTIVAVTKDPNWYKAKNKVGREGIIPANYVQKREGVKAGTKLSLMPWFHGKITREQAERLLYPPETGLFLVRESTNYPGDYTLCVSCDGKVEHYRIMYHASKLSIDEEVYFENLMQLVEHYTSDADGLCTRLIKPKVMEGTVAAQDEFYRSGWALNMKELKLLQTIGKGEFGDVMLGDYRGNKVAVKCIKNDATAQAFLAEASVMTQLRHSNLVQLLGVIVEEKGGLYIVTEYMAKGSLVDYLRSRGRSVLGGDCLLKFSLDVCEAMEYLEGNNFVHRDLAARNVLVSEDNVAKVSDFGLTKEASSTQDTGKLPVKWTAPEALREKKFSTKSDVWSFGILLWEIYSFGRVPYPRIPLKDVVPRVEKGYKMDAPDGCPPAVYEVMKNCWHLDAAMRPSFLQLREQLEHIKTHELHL
# Chain of Tyrosine-protein kinase BTK (Homo sapiens) (Q06187 whole entry): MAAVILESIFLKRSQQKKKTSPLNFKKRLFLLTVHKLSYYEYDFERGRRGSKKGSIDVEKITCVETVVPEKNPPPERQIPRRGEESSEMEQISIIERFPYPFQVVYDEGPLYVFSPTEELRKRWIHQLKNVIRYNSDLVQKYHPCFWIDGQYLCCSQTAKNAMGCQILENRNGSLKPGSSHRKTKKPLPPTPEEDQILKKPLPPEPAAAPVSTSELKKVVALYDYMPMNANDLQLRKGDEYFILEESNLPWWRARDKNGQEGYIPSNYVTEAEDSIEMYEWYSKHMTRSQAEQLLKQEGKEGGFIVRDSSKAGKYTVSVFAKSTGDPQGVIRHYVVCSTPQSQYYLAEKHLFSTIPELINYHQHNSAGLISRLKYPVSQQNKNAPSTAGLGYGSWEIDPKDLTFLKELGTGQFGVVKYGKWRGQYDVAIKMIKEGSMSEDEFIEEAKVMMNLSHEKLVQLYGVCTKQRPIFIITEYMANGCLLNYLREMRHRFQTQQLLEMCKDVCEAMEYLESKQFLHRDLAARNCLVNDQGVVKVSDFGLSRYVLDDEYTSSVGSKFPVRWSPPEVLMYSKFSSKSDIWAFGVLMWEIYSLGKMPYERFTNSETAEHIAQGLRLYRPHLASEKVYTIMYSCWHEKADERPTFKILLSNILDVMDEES
# Chain of Tyrosine-protein kinase receptor UFO (Homo sapiens) (P30530 whole entry): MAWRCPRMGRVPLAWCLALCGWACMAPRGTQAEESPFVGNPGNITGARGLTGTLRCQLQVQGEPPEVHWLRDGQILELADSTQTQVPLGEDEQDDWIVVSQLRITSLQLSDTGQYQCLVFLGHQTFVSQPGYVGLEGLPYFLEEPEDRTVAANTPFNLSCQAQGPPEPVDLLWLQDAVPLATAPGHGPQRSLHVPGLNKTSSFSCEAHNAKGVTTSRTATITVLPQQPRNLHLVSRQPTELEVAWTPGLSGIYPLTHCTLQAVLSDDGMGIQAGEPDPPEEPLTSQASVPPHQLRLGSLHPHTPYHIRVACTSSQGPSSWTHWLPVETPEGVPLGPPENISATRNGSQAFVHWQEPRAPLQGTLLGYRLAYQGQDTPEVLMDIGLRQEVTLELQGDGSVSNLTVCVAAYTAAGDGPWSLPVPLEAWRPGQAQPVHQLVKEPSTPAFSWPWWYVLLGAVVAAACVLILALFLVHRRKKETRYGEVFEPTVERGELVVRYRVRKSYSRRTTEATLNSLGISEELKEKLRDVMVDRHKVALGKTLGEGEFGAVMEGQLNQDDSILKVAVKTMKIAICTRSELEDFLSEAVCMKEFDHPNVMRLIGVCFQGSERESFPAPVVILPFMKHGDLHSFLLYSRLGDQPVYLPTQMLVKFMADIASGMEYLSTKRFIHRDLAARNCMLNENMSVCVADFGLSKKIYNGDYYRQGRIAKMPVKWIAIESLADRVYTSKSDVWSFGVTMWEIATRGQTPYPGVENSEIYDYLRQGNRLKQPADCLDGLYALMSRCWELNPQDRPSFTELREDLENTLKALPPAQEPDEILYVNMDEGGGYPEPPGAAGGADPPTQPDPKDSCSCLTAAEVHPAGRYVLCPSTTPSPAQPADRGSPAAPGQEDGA
# Chain of Epidermal growth factor receptor (Homo sapiens) (P00533 whole entry): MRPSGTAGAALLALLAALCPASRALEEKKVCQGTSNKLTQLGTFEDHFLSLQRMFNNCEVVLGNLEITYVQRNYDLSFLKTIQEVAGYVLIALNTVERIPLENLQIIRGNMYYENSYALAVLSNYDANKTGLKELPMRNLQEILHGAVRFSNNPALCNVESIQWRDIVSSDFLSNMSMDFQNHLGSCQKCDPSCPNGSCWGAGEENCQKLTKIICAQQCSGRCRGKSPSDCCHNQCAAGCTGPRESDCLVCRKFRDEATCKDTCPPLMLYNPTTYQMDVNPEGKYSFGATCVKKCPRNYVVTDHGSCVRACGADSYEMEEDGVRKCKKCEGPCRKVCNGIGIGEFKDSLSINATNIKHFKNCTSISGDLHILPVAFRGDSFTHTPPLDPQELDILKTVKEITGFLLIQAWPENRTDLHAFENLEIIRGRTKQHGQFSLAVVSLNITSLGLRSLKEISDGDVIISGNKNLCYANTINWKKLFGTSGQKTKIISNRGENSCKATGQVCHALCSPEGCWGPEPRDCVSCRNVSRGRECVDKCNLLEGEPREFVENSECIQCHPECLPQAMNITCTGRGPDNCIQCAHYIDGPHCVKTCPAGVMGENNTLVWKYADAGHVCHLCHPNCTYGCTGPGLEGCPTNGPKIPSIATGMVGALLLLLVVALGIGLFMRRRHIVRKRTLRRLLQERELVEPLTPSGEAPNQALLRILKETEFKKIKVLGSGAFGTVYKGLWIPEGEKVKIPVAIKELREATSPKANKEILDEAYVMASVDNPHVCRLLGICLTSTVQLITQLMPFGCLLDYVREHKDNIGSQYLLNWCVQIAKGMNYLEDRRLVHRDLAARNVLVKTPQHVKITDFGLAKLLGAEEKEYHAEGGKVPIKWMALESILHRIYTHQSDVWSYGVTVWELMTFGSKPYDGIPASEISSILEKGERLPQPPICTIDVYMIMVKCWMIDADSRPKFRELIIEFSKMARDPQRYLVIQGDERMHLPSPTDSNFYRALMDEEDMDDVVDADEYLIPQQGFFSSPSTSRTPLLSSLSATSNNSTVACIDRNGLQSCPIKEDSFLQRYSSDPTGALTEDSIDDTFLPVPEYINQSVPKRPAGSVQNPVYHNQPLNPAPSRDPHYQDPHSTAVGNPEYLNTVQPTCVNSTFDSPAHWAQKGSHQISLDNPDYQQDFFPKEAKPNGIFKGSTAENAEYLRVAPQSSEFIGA
SMILES,inhibition [1],inhibition [2],inhibition [3],inhibition [4],inhibition [5],inhibition [6],inhibition [7],inhibition [8],inhibition [9],inhibition [10],inhibition [11],inhibition [12],inhibition [13],inhibition [14],inhibition [15],inhibition [16],inhibition [17],inhibition [18],inhibition [19],inhibition [20]
CN1CCC(n2cnc(-c3ccc(F)cc3)c2-c2ccnc(NCCO)n2)CC1,-5.39%,3.74%,2.11%,-6.22%,4.95%,3.29%,6.89%,0.96%,0.09%,7.33%,8.66%,2.1%,3.08%,0.6%,6.58%,0.99%,11%,4.45%,5.89%,3.52%
CN(C)CCNC(=O)Nc1ccc(N(C)c2ccnc(Nc3ccc(CS(C)(=O)=O)cc3)n2)cc1,-0.6%,2.78%,9.64%,3.74%,10.5%,4.92%,5.13%,2.45%,3.65%,3.68%,1.47%,0.92%,9.89%,1.32%,3.79%,3.58%,3.5%,2.9%,2.38%,3.69%
COc1cc(Nc2ncc(-c3ccccc3)o2)cc(OC)c1,-6.19%,4.37%,20.1%,3.71%,6.51%,0.81%,7.86%,-1.03%,0.87%,3.66%,4.79%,4.48%,7.93%,3.35%,5.26%,0.1%,1.99%,3.52%,5.17%,1.76%
Cc1nnc(-c2cccc(-c3ccc(C(=O)NCC4CC4)cc3)c2)o1,-8.4%,3.6%,1.41%,-0.51%,5.89%,6.64%,7.36%,0.03%,1.05%,7.99%,7.37%,2.21%,3.42%,1.17%,3.25%,2.9%,6.91%,3.75%,5.65%,3.93%
NC(=O)c1ccc2c(-c3ccnc(NCCCO)n3)c(-c3ccc(F)cc3)nn2c1,0.42%,2.21%,6.11%,1.45%,9.25%,6.4%,17.1%,0.41%,0.35%,6.17%,7.7%,4.1%,22.4%,1.88%,17.3%,10.1%,50.6%,4.58%,16.6%,2.86%
NS(=O)(=O)c1cccc(N/C=C2\C(=O)Nc3ccccc32)c1,-2.91%,2.39%,8.59%,2.23%,5.84%,3.79%,5.69%,0.73%,-0.4%,3.86%,-0.23%,4.35%,6%,5.8%,9.72%,2.03%,3.12%,2.12%,2.32%,2.62%
CC(C)c1ccc(-c2cc(-c3c[nH]nc3-c3ccccn3)ccn2)cc1,2.69%,1.02%,0.42%,-0.47%,2.05%,-0.52%,0.14%,-1.28%,-1.36%,1.02%,-3.97%,3.76%,4.98%,1.84%,3.14%,1.78%,0.3%,0.09%,-0.98%,-0.66%
CS(=O)(=O)CCNCc1ccoc1-c1ccc2ncnc(Nc3ccc(OCc4ccccc4)cc3)c2c1,1.55%,0.99%,7.84%,1.55%,3.4%,1.71%,8.3%,0.01%,0.8%,2.96%,4.64%,5.97%,7.08%,66.8%,86.2%,14.5%,51.2%,25.4%,42.1%,0.03%
NS(=O)(=O)c1ccc(N/N=C2\C(=O)Nc3ccc(C(=O)NCc4ccncc4)cc32)cc1,-5.22%,2.64%,13.4%,-3.52%,4.33%,1.97%,4.41%,0.85%,0.4%,2.94%,7.78%,-0.45%,3.57%,-0.63%,5.5%,6.1%,4.21%,4.5%,4.52%,2.35%
COc1cc(N2CCN(C(C)C)CC2)ccc1Nc1nc(Nc2cccc3ncccc23)c2cc[nH]c2n1,5.43%,0.1%,2.64%,5.26%,-0.89%,-1.05%,-2.93%,-0.29%,-0.05%,-1.28%,-2.41%,4.81%,8.24%,1.36%,2.64%,-1.25%,3.3%,-0.92%,0.99%,-1.02%
N#Cc1cccc(Nc2ncc(-c3ccccc3)o2)c1,-1.77%,2.28%,5.45%,5.35%,3.56%,3.51%,3.45%,1.01%,-0.7%,2.15%,5.14%,2.3%,2.59%,-0.19%,2.05%,2.09%,2.9%,3.59%,2.98%,1.65%
Fc1cccc(COc2ccc(Nc3ncncc3C#Cc3ccccc3)cc2Cl)c1,-6.13%,3.22%,3.19%,-2.36%,5.09%,6.04%,7.36%,1.18%,0.79%,2.79%,6.87%,1.28%,1.92%,23.9%,72.5%,3.93%,21.7%,16.6%,30.2%,3.89%
Cn1c(-c2nonc2N)nc2cnccc21,-1.86%,0.51%,0.41%,9.58%,4.09%,4.32%,4.24%,0.86%,0.33%,3.1%,-0.66%,0.53%,2.78%,8.18%,8.08%,3.74%,5.92%,3.1%,4.3%,1.55%
